IL-1B inflam inh: inhibitors of inflammasome signaling (IL-1 beta secretion); THP-1 LPS/ATP IL-1B secretion, AlphaLISA, 16 h; hits give low values; activity change, % at 57.5 µM; hit rate 4.7% among 360,000; in the data active = activity change below about -50%; inconclusive = mostly about -30% to -49%
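THP-1 cells pretreated 1 hr with compounds (up to 57.5 uM final), then stimulated with LPS (250 ng/mL final) plus ATP (1.25 mM final); secreted IL-1B measured by AlphaLISA after 16 hr, decreased signal indicating inhibition.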
DT40 TDP1 CPT: DT40-hTDP1 cell growth loss with CPT; chicken DT40 Tdp1-/-;hTDP1 cells + 20 nM CPT, ATP luminescence, 48 h; Potency, µM (doses to about 46.2 µM), without a hit: at the top dose activity change, negative = growth inhibition, usual class: inhibitors; hit rate 12% among 420,000; note: potency is the fitted concentration of half-maximal effect; nearly all actives have a fitted effect of over 55% in size
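Chicken DT40 Tdp1-/- cells complemented with human TDP1, 400 cells/well, exposed to compounds plus 20 nM camptothecin for at least 48 h at 37 C; viability read as ATP content by CellTiter-Glo luminescence.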
HT1080 IDH1KD tx: HT-1080 IDH1 knockdown cell toxicity (counter line) | Potency, µM (top dose mostly 46.1 µM), without a hit: at the highest dose activity, negative = toxicity, hits mostly cytotoxic | AID 686971 | HT-1080 IDH1 knockdown viability, ATP luminescence, 48 h | hit rate 2% among 360,000;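 note: potency is the fitted concentration of half-maximal effect; 0% = DMSO wells and -100% = cell-free medium wells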
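Assay cells: HT-1080 with IDH1 knockdown, 750 per well, RPMI/5% FBS. Exposure: 48 h at 37 °C following 2 h pre-incubation. Read: CellTiter-Glo luminescence; fitted concentration-response, curve class assigned.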
HT1080-NT tox: kills 2HG-producing HT-1080-NT fibrosarcoma cells; HT-1080-NT fibrosarcoma viability, CellTiter-Glo ATP luminescence, 48 h; Potency, µM (series often up to 46.1 µM), without a hit: at the top dose activity, negative = less viability, hits mostly cytotoxic; hit rate 1.6% among 360,000; AID 686970;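 note: NT is the 2HG producing partner of a matched IDH1 knockdown line; potency is the fitted concentration of half-maximal effect; 0% = DMSO-treated cells and -100% = media-only wells without cells; nearly all actives have a fitted effect of over 55% in size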
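Fibrosarcoma NT cells, 750 per well in 5% FBS RPMI, were exposed to compound for 48 hours. Viability: CellTiter-Glo luminescence.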
DT40 TDP1 no CPT: qHTS for Inhibitors of human tyrosyl-DNA phosphodiesterase 1 (TDP1): qHTS in cells in absence of CPT; DT40 Tdp1-/- hTDP1 cells, no CPT, ATP luminescence, 48 h; hit rate 15% among 420,000; Potency, µM (top dose mostly 46.2 µM), inactives show top-dose activity change, negative = growth inhibition, usual class: inhibitors; AID 686978, 2013; note: potency is the fitted concentration of half-maximal effect; nearly all actives have a fitted effect of over 55% in size
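Stably hTDP1-transfected Tdp1-null chicken DT40 cells were treated with library compounds minus camptothecin and grown for at least 48 hr at 37 °C, after which cellular ATP was quantified by luminescence.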
Starred values were filed as active, the others as inactive; i = inactive; ? = inconclusive; nt = no result shown; [ ] = dose if it differs, or a comment. Only some compounds are listed: those with a hit (about 19% of all), similar ones and a draw of the others. Unless noted, calls come from the whole dose curve; as a rule, active = well fitted curve in the direction sought with a large enough effect; inconclusive = small, poorly fitted or top-dose-only effect, or another doubt; inactive = no such curve, though single readings can be large; an effect the other way counts as inactive or inconclusive. Unless noted, % is set by controls: 0 for no effect and ±100 for the full control effect.

SMILES	IL-1B inflam inh	DT40 TDP1 CPT	HT1080 IDH1KD tx	HT1080-NT tox	DT40 TDP1 no CPT
COc1ccc(Cl)cc1NC(=O)CCNS(=O)(=O)c1cccc2nonc12	-0.5	13.9%	-2.2%	-7.3%	-5.8%
COc1ccc(NC(=O)N2CC[C@@]3(CCCN(C(=O)c4ccc(OC)cc4)C3)C2)cc1	nt	-11.1%	nt	nt	-7.3%
CCc1noc(C)c1C(=O)OCC(=O)N(C)c1c(N)n(Cc2ccccc2)c(=O)[nH]c1=O	8.2	-4.9%	1.2%	7.4%	3.7%
O=C(CS(=O)(=O)c1cccc2nsnc12)Nc1ccccc1	nt	6.3%	nt	nt	-3.9%
Cc1ccc(C(C(=O)Nc2ccc3c(c2)OCO3)N(C)C(=O)Cc2c[nH]c3ccccc23)cc1 (stereo unspecified)	-51.8*	?	?	?	-19.7%
CCCNC(=O)C1(C)CCN(CCS(=O)(=O)c2ccc(C)cc2)C1 (stereo unspecified)	-2.2	-15.9%	-1.7%	-7.3%	-21.3%
CCCOc1ccc(C(=O)NC(=S)N2CCN(c3ncc4c(=O)c(C(=O)O)cn(CC)c4n3)CC2)cc1	20.4	23.1µM*	0.4%	-0.7%	?
COc1cccc(C2c3[nH]c4ccccc4c3C[C@H]3C(=O)N(c4ccccc4C(=O)NCCCN4CCOCC4)C(=O)N23)c1 (stereo partly specified)	28.3	11.6µM*	-24.8%	?	13µM*
Cn1nc(-c2ccccn2)nc2c(=O)n(C)c(=O)nc1-2	-93.6*	0.651µM*	1.64µM*	1.84µM*	0.517µM*
CC(C)CC1NC(=O)c2cccnc2-n2c1nc1cc(F)ccc1c2=O (stereo unspecified)	18.4	-23.2%	8.0%	1.4%	-6.4%
O=C(Nc1nnc([C@@H]2C[C@H](O)[C@@H](CO)O2)s1)Nc1ccc(F)cc1F	26.6	-25.0%	?	4.0%	-7.6%
CC(C)N(Cc1ccccc1)C(=O)COC(=O)c1cc(S(=O)(=O)N(C)C)ccc1N1CCCC1	-9.6	23.1µM*	-0.1%	-5.3%	14.6µM*
O=C(c1ccc2ccccc2c1)C1CCCN(C(=O)c2cccnc2)C1 (stereo unspecified)	i	16.4µM*	-23.0%	-8.0%	14.6µM*
CC(C)C[C@H](NC(=O)c1nc[nH]c1C(=O)NC1CCNCC1)C(=O)OCc1ccccc1	-12.3	-8.2%	0.0%	0.0%	-7.0%
Cc1cc(C(C)(C)C)ccc1NC(=O)CC(C)(C)CC(=O)O	nt	-11.2%	12.8%	20.5%	-26.0%
O=C(c1ccc(S(=O)(=O)Cc2ccccc2F)c([N+](=O)[O-])c1)N1CCCC1	-103.0*	18.4µM*	?	?	?
Cc1ccc(S(=O)(=O)N2CCN(C(=O)c3cc(-c4ccc(Br)cc4)n[nH]3)CC2)c(C)c1	nt	16.4µM*	nt	nt	11.6µM*
Cc1c(C(=O)OCC(=O)c2c(N)n(CC(C)C)c(=O)n(C)c2=O)oc2ccccc12	-5.1	?	-22.5%	-18.0%	23.1µM*
CCc1ccccc1Nc1nn2c(=O)c3ccc(C(=O)NCc4ccccn4)cc3nc2s1	-14.1	?	0.0291µM*	0.259µM*	11.6µM*
C[C@@H](C(=O)Nc1ccc2ccccc2c1)[C@H]1C[C@]1(C)[C@H](NC(=O)OCc1ccccc1)c1ccccc1	?	18.4µM*	-5.3%	-10.4%	16.4µM*
NC(=NC(=O)c1ccccc1)N1CCN(C(c2ccccc2)c2ccccc2)CC1	-25.6	20.6µM*	13.2%	21.2%	?
OC(COC(c1ccc(Cl)cc1)c1ccc(Cl)cc1)CN1CCCC1 (stereo unspecified)	-51.2*	?	-8.5%	-5.6%	-19.6%
Cc1ccc2nc(COc3ccccc3NC(=O)COc3ccc(F)cc3)cc(=O)n2c1	nt	0.1%	nt	nt	-13.5%
Cc1ccc2cc(CNCc3cccc4ccccc34)c(N3CCC(O)CC3)nc2c1	nt	-2.3%[9.04 µM]	nt	nt	-29.2%
COc1ccc(CNC(=O)CCCC(=O)Nc2cccc(Br)c2)cc1	10.1	-10.3%	0.5%	-4.2%	-24.3%
SMILES	IL-1B inflam inh	DT40 TDP1 CPT	HT1080 IDH1KD tx	HT1080-NT tox	DT40 TDP1 no CPT
CCOC1=C2[C@@H](CN(S(=O)(=O)c3ccc(C)cc3)[C@H]2c2ccccc2F)[C@H]2C(=O)N(c3ccccc3)C(=O)[C@H]2C1	5.5	?	-0.5%	25.5%	-19.5%
CCCCCCCN1CCC(=O)N([C@H](CO)CC(C)C)CC1	-1.1	?	0.7%	-12.1%	23.1µM*
Cc1ccc(S(=O)(=O)N(Cc2cc3ccccc3[nH]c2=O)c2cccc(C)c2)cc1	18.4	10.3µM*	8.8%	4.3%	7.31µM*
Cn1ncc(Cl)c1C(=O)NCc1ccc2c(c1)OCO2	35.6	?	-9.4%	-1.3%	?
CC(C)c1nn2c(=O)cc(COC(=O)c3cccc(NC(=O)COc4ccc(F)cc4)c3)nc2s1	nt	13µM*	nt	nt	20.6µM*
CCOC(=O)CNC(=O)C(Cc1ccccc1)NS(=O)(=O)c1cccs1 (stereo unspecified)	-1.3	-23.9%	-3.2%	-4.7%	-4.7%
CCOC(=O)C1=C(C)N=c2s/c(=C\c3ccc(C(=O)O)cc3)c(=O)n2C1c1ccc(F)cc1 (stereo unspecified)	-6.8	-11.3%	2.3%	-0.1%	0.9%
Cc1ccc2cccc(O)c2n1	nt	7.08µM*	nt	nt	7.08µM*
COc1ccccc1CNC(=O)c1cc2sccc2n1Cc1ccc(F)cc1	nt	20.6µM*	nt	nt	23.1µM*
COc1ccccc1CNc1nc2nc(C)c(Cl)c(C)n2n1	nt	-21.5%	nt	nt	?
Nc1cc(Cl)nnc1Cl	29.7	5.0%	10.5%	28.4%	-0.7%
CCC1CN2CCc3cc(OC)c(OC)cc3C2CC1CC1c2cc(OC)c(OC)cc2CCN1C(=O)C(Cc1c[nH]c2ccccc12)NC(=O)OC(C)(C)C (stereo unspecified)	-29.6	6.51µM*	-19.0%	-12.8%	5.8µM*
O=C(CCCn1cc([N+](=O)[O-])cn1)Nc1cccnc1	22.4	13.2%	13.2%	18.5%	4.1%
c1cc(Nc2cccc3nccnc23)c2nccnc2c1	-54.1*	-18.7%	-26.0%	-5.7%	-21.4%
COc1ccccc1NC(=O)CCCCCN1C(=O)c2cccc([N+](=O)[O-])c2C1=O	22.3	-12.6%	2.2%	17.5%	?
C[C@@]12C(=O)Nc3ccc(Cl)cc3C(=O)N1[C@H]1c3ccccc3OC[C@@H]1[C@@H]2c1ccccc1	?	?	-24.2%	-21.3%	?
COc1ccc(S(=O)(=O)N2CCCCCC2)cc1C(=O)N(C)Cc1ccc(C(C)(C)C)cc1	-72.5*	?	?	?	?
Cc1ccc(NC2=C/C(=N/S(=O)(=O)c3cccs3)c3ccccc3C2=O)cc1	-88.9*	1.84µM*	4.11µM*	2.91µM*	3.26µM*
COc1cc(C(=O)NNC(=O)c2ccc(F)cc2)ccc1OCC(=O)N1CCOCC1	29.9	1.8%	-2.5%	-3.9%	-3.6%
COc1cccc(C(=O)N(Cc2ccccc2)Cc2cc3cc4c(cc3[nH]c2=O)OCCO4)c1	-11.0	13µM*	?	?	20.6µM*

Screening data deposited in PubChem BioAssay by National Center for Advancing Translational Sciences (NCATS).
